Inconclusive results are not listed. Calls of active or inactive are those of the source. Unless noted, calls come from the whole dose curve; as a rule, active = well fitted curve in the direction sought with a large enough effect; inconclusive = small, poorly fitted or top-dose-only effect, or another doubt; inactive = no such curve, though single readings can be large; an effect the other way counts as inactive or inconclusive.
Columns and labels:
[1] = AP1 Signaling Pathway (AID 357; active = well fitted curve in either direction with a large enough effect, not every such curve was filed as active;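 note: ME-180 reporter cells stimulated with EGF at its EC50 level; % is set by controls: 0 for no effect and ±100 for the full control effect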)
How it was run: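 First, ME-180 AP-1-bla cells were cultured overnight at 37 °C in low-serum Opti-MEM. Next, titrated compounds with EC50 EGF were incubated 5 hours. Finally, CCF4 was added for 2.5 hours and the 460/530 nm ratio recorded.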

[2] = NFAT Signaling Pathway (AID 444; active = well fitted curve in either direction with a large enough effect, not every such curve was filed as active;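 note: carbachol stimulus at about its EC50 of 1 µM final; % is set by controls: 0 for no effect and ±100 for the full control effect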); conditions: Jurkat NFAT-bla M1, carbachol, beta-lactamase ratio, 5 h; at 17.2 µM (top of the series) unless noted
How it was run: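 Jurkat cells with NFAT-driven β-lactamase reporter and co-expressed M1 receptor, stimulated with carbachol (final 1 uM, ~EC50), compound titration, 5 h at 37 °C. CCF4 loaded 1 h at RT; 460/530 nm ratio gave %activity and AC50.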

[3] = Stat Signaling Pathway (AID 446; active = well fitted curve in either direction with a large enough effect, not every such curve was filed as active;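 note: ME-180 cervical cancer cells given 40 pM IL-6 alongside compound; SIE-controlled beta-lactamase reporter measured as 460/530 nm FRET emission ratio; % is set by controls: 0 for no effect and ±100 for the full control effect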)
How it was run: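 ME-180 cells carrying a SIE-driven beta-lactamase reporter are stimulated with 40 pM IL-6 for 5 h at 37C in the presence of compound. The 460/530 nm FRET substrate ratio is read after 2.5 h at RT. Data are normalised to 300 pM IL-6 and to 125 nM JAK inhibitor controls.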

[4] = molecular target: Glucocorticoid receptor (Homo sapiens) (UniProt P04150); assay: GR-GFP Redistribution (AID 450;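 active = compounds whose dose series gives a full or clear partial fitted curve of increased nuclear translocation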; note: potency is the fitted concentration of half-maximal effect); conditions: U2OS GR-GFP nuclear translocation, laser cytometry, 2 h
Chain of Glucocorticoid receptor (Homo sapiens) (P04150 whole entry, looked up, the tested form may be a part): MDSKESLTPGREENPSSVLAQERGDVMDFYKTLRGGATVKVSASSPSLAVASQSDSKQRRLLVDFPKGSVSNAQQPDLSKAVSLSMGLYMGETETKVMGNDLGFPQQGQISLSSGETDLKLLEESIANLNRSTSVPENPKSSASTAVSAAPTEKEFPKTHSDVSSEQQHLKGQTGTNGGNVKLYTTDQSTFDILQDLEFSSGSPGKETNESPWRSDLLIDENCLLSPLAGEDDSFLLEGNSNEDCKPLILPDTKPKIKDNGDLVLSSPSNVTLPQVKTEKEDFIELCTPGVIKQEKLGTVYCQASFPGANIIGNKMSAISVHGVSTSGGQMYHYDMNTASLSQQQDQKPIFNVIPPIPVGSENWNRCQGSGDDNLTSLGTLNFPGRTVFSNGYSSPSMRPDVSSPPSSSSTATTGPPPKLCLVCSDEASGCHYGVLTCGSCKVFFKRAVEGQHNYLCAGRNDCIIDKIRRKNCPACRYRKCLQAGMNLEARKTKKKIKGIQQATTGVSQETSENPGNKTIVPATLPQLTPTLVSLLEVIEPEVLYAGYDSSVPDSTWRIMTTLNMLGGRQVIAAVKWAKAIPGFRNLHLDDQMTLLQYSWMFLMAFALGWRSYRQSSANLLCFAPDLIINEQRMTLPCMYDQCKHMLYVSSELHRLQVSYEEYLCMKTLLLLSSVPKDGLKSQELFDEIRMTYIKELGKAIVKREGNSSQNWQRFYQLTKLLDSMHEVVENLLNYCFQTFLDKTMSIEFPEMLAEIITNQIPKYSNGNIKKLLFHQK

[5] = molecular target: Glucocorticoid receptor (Homo sapiens) (UniProt P04150); assay: GR-EFC Redistribution (AID 451; calls by dose curve; note: potency is the fitted concentration of half-maximal effect); conditions: CHO-K1 GR-EFC translocation, beta-gal luminescence, 2 h
How it was run: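 CHO-K1 cells expressing nuclear EA and GR-ED fragments of b-gal; compounds titrated up to 46 uM final, 2 h at 37 C. GR nuclear translocation read as complemented b-gal luminescence after 1 h RT detection.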

[6] = molecular target: Mitogen-activated protein kinase 10 (Mus musculus) (UniProt Q61831); assay: JNK3 AlphaScreen Assay (AID 530; active = well fitted curve in either direction with a large enough effect, not every such curve was filed as active;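 note: kinase came from lysate of stimulated human HepG2 cells; signal reports phosphorylation of biotinylated GST-cJun 1-79 at Ser73 with 10 µM ATP; % is set by controls: 0 for no effect and ±100 for the full control effect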)
How it was run: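 Pre-activated (IL-1β/TNFα) JNK3 in HepG2 lysates phosphorylates biotin-GST-cJun(1-79), 10 uM ATP; anti-phospho-cJun(Ser73) AlphaScreen read at room temperature, pH 7.6 Tris buffer. Compounds pre-incubated 15 min as titrations.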

[7] = molecular target: 3',5'-cyclic-AMP phosphodiesterase 4B (Homo sapiens) (UniProt Q07343); assay: qHTS Assay for Inhibitors of PDE-IV (AID 607; active = well fitted activation curve with a large enough effect in the main read-out, with a control signal flat, not every such curve was filed as active; note: % of control where 0% means no effect)
Chain of 3',5'-cyclic-AMP phosphodiesterase 4B (Homo sapiens) (Q07343 whole entry, looked up): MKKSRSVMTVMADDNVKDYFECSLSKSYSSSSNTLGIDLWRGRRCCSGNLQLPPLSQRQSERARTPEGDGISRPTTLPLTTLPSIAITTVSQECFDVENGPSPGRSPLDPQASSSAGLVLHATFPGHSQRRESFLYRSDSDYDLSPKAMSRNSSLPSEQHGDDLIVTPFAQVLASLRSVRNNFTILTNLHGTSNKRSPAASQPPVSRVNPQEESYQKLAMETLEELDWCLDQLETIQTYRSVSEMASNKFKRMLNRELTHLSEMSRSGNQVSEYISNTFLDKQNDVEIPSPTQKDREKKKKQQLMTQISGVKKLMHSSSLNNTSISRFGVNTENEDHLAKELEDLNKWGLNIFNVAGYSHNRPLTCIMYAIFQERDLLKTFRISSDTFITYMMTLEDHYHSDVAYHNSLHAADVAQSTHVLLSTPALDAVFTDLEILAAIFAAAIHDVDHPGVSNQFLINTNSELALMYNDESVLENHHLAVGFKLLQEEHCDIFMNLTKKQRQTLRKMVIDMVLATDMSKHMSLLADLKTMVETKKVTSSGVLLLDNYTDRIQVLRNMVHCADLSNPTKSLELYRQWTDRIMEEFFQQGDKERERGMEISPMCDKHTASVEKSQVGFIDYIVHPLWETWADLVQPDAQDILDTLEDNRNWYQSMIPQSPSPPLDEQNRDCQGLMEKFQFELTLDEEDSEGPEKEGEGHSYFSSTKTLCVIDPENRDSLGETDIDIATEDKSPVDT
How it was run: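 HEK293 ACTOne cells with CNG channel (1000/well), endogenous PDE4; membrane potential dye, compounds up to 22.9 uM final. Fluorescence Ex 535/Em 590; RO 20-1724 (100 uM final) as reference.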

[8] = qHTS Assay for Lipid Storage Modulators (AID 1519; calls by dose curve); conditions: Drosophila S3 cells, BODIPY lipid droplet/cell ratio, laser cytometry, cells loaded with oleic acid; for activity change, negative = inhibition: at 25.7 µM (top of the series)
How it was run: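 Cells seeded at 5,000 per well were treated with compounds over a concentration series and loaded with oleic acid (400 uM, as added). Lipid droplet fluorescence (488 nm excitation, 500-530 nm channel) was read by laser-scanning cytometry and normalized to 20 uM Triacsin C.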

[9] = molecular target: ATP-dependent 6-phosphofructokinase (Trypanosoma brucei brucei) (UniProt O15648); assay: qHTS Assay to Find Inhibitors of T. brucei phosphofructokinase: hit validation (AID 492961)
Chain of ATP-dependent 6-phosphofructokinase (Trypanosoma brucei brucei) (O15648 whole entry, looked up): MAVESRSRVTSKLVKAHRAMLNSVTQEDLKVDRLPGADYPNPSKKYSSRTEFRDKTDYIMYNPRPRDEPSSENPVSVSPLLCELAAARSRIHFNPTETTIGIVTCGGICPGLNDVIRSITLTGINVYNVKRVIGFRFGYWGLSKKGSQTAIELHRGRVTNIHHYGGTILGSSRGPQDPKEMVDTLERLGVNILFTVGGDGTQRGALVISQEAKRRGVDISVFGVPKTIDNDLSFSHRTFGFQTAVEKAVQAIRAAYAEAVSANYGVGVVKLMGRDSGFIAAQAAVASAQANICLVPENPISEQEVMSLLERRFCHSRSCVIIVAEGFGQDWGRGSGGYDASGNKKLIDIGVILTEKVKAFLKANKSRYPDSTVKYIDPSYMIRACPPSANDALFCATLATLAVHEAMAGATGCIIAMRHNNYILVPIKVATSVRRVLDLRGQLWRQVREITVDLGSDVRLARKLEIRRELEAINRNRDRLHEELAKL
How it was run: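 Inhibition of parasite PFK is measured as reduced ADP formation, quantified via luciferase after ATP depletion. Assay used 0.1 mM ATP, 0.5 mM F6P, 1.25 nM enzyme, 45 min incubation.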

[10] = molecular target: Ubiquitin carboxyl-terminal hydrolase 1 (Homo sapiens) (UniProt O94782); assay: Inhibitors of USP1/UAF1: Pilot qHTS (AID 504865);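 note: rhodamine fluorescence freed from ubiquitin-rhodamine substrate followed over time; top concentration of the series differs between compounds; % is set by controls: 0 for no effect and ±100 for the full control effect; nearly all actives have a fitted effect of over 35% in size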
Chain of Ubiquitin carboxyl-terminal hydrolase 1 (Homo sapiens) (O94782 whole entry, looked up): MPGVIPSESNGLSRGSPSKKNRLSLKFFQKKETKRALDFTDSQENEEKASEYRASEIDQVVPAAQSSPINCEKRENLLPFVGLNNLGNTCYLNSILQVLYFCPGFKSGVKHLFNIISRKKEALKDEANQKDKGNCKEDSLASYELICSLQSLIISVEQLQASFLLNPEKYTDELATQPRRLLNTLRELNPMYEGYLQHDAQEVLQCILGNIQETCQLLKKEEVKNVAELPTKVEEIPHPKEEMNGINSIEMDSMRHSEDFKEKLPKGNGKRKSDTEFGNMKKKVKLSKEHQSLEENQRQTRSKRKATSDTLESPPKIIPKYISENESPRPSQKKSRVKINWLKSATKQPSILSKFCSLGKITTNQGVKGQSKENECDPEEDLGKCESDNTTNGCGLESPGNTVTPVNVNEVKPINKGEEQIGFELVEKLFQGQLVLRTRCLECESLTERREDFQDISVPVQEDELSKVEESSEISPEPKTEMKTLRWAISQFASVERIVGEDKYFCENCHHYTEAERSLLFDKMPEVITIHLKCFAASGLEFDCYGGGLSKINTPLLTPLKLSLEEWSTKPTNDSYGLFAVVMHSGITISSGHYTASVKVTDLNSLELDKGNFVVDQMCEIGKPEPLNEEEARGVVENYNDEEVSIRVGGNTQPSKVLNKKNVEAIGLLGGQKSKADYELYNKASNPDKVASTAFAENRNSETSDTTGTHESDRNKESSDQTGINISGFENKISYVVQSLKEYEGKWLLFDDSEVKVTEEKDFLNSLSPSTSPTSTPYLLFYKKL
How it was run: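 USP1/UAF1 complex (1nM) preincubated with compound 15 min at room temperature, then Ub-Rho substrate (150nM final) added. Fluorescence read kinetically at 480/540 nm, 6 reads every 60 seconds. Buffer: 50mM HEPES pH 7.8, 0.5mM EDTA, 0.1 mg/ml BSA, 1mM TCEP, 0.01% Tween-20.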

[11] = S16 Schwann cell PMP22 intronic element firefly luciferase assay (AID 624032);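 note: plate controls were DMSO for no effect and PTC124 positive control mean for full effect; nearly all actives have a fitted effect of over 30% in size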
How it was run: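 Rat S16 Schwann cells stably carrying firefly luciferase driven by a PMP22 intronic element, in 10% FBS, treated 24 h at 37 C. ONE-Glo luminescence normalized to PTC124 control and DMSO (0%); curves classed by r2, magnitude and activity.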

[12] = qHTS profiling for inhibitors of Plasmodium falciparum proliferation (AID 504749);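 note: 0% = DMSO vehicle and full inhibition = artemisinin control; nearly all actives have a fitted effect of over 60% in size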; conditions: P. falciparum in erythrocytes, SYBR Green DNA, 72 h, at 12.8 µM (top of the series)
How it was run: (§1)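 P. falciparum-infected erythrocytes (0.3% parasitemia, 2.5% hematocrit) incubated with compound 72 h at 37 C, 5% CO2. Parasite DNA detected by SYBR Green after lysis, overnight at room temperature; normalised to 0.29 uM artemisinin and DMSO.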

C2A = assay: as above; conditions: P. falciparum in erythrocytes, SYBR Green DNA, 72 h; series mostly up to 12.8 µM
How it was run: as §1

CP201 = assay: as above; conditions: P. falciparum in erythrocytes, SYBR Green DNA, 72 h; series mostly up to 12.8 µM
How it was run: as §1

CP238 = assay: as above; conditions: P. falciparum in erythrocytes, SYBR Green DNA, 72 h; series mostly up to 12.8 µM
How it was run: as §1

CP250 = assay: as above; conditions: P. falciparum in erythrocytes, SYBR Green DNA, 72 h; series mostly up to 12.8 µM
How it was run: as §1

FAB9 = assay: as above; conditions: P. falciparum in erythrocytes, SYBR Green DNA, 72 h; series mostly up to 12.8 µM
How it was run: as §1

JCK = assay: as above; conditions: P. falciparum in erythrocytes, SYBR Green DNA, 72 h; series mostly up to 12.8 µM
How it was run: as §1

PC49 = assay: as above; conditions: P. falciparum in erythrocytes, SYBR Green DNA, 72 h; series mostly up to 12.8 µM
How it was run: as §1

SC27B = assay: as above; conditions: P. falciparum in erythrocytes, SYBR Green DNA, 72 h; series mostly up to 12.8 µM
How it was run: as §1

[13] = measured here: cell count channel max response
[14] = measured here: lipid channel max response

CCCCC[C@H](O)/C=C\[C@H]1[C@H](C/C=C\CCCC(=O)O)[C@@H](O)C[C@H]1O (tested in a mixture with another compound)
14.3%: max response [8, 13]
inactive: outcome [1] | activity change, negative = inhibition [2] 11.1% | outcome [3] | Potency [4] > 20.6 µM | Potency [5] > 20.6 µM | Potency [6] | outcome [7] | activity change, negative = inhibition [8] -0.941% | outcome [9] | Potency [10] | Potency [11] | activity, negative = inhibition ([12]; parasite line A) -9.08% | activity, negative = inhibition ([12]; parasite line B) -0.0944% | Potency (C2A) | Potency (CP201) | Potency (CP238) | Potency (CP250) | Potency (FAB9) | Potency (JCK) | Potency (PC49) | Potency (SC27B)
13.4%: max response [8, 14]

CN[C@H]1[C@H](O)[C@@H](O[C@@H]2[C@H](O)[C@@H](O[C@H]3OC(CN)=CC[C@H]3N)[C@@H](N)C[C@H]2N)OC[C@@]1(C)O
-1.73%: max response [8, 13]
-0.476%: max response [8, 14]
inactive: outcome [1] | activity change, negative = inhibition [2] -17.3% | outcome [3] | Potency [4] > 20.6 µM | Potency [5] > 20.6 µM | Potency [6] | activity change, negative = inhibition [8] 0.656% | outcome [9] | Potency [10] | Potency [11] | activity, negative = inhibition ([12]; parasite line A) 3.71% | activity, negative = inhibition ([12]; parasite line B) 6.19% | Potency (C2A) | Potency (CP201) | Potency (CP238) | Potency (CP250) | Potency (FAB9) | Potency (JCK) | Potency (PC49) | Potency (SC27B)

CN[C@H]1[C@@H](O)[C@@H](NC)[C@@H]2O[C@@]3(O)C(=O)C[C@@H](C)O[C@H]3O[C@H]2[C@H]1O
2.93%: max response [8, 14]
1.41%: max response [8, 13]
inactive: outcome [1] | activity change, negative = inhibition [2] -11.9% | outcome [3] | Potency [4] > 20.6 µM | Potency [5] > 20.6 µM | Potency [6] | outcome [7] | activity change, negative = inhibition [8] 0.684% | outcome [9] | Potency [10] | Potency [11] | activity, negative = inhibition ([12]; parasite line A) -10.3% | activity, negative = inhibition ([12]; parasite line B) -0.369% | Potency (C2A) | Potency (CP201) | Potency (CP238) | Potency (CP250) | Potency (FAB9) | Potency (JCK) | Potency (PC49) | Potency (SC27B)

Cc1c(O)c(=O)n(-c2ccccc2)n1C
20.7%: max response [8, 13]
inactive: outcome [1] | activity change, negative = inhibition [2] -1.71% | outcome [3] | Potency [4] > 20.6 µM | Potency [5] > 20.6 µM | Potency [6] | outcome [7] | activity change, negative = inhibition [8] -0.744% | Potency [10]
19.1%: max response [8, 14]

Cn1nnnc1SCC1=C(C(=O)O)N2C(=O)[C@@H](NC(=O)[C@@H](O)c3ccccc3)[C@@H]2SC1
inactive: outcome [1] | activity change, negative = inhibition [2] -2.02% | outcome [3] | Potency [4] > 20.6 µM | Potency [5] > 20.6 µM | Potency [6] | outcome [7] | activity change, negative = inhibition [8] 2.73% | outcome [9] | Potency [10] | Potency [11] | activity, negative = inhibition ([12]; parasite line A) 11.7% | activity, negative = inhibition ([12]; parasite line B) 11% | Potency (C2A) | Potency (CP201) | Potency (CP238) | Potency (CP250) | Potency (FAB9) | Potency (JCK) | Potency (PC49) | Potency (SC27B)
-4.52%: max response [8, 13]
-13.8%: max response [8, 14]

CO[C@H]1[C@H](O[C@H]2O[C@@H](C)[C@@H](O[C@@H]3C[C@](C)(O)[C@H](O)[C@H](C)O3)[C@@H](N(C)C)[C@@H]2O)[C@@H](CC=O)C[C@@H](C)[C@@H](O[C@H]2CC[C@H](N(C)C)[C@H](C)O2)/C=C\C=C/C[C@@H](C)OC(=O)C[C@H]1O
inactive: outcome [1] | activity change, negative = inhibition [2] 7.86% | outcome [3] | Potency [4] > 20.6 µM | Potency [5] > 20.6 µM | Potency [6] | outcome [7] | activity change, negative = inhibition [8] -1.68% | outcome [9] | Potency [10] | Potency [11] | activity, negative = inhibition ([12]; parasite line A) -18% | Potency (C2A) | Potency (CP201) | Potency (CP238) | Potency (CP250) | Potency (FAB9) | Potency (JCK) | Potency (PC49) | Potency (SC27B)
-16.8%: max response [8, 14]
-9.34%: max response [8, 13]

C=C1CC[C@H](O)C/C1=C/C=C1\CCC[C@]2(C)[C@H]1CC[C@H]2[C@@H](C)/C=C\[C@@H](C)C(C)C
inactive: outcome [1] | activity change, negative = inhibition [2] 1.42% | outcome [3] | Potency [4] > 20.6 µM | Potency [5] > 20.6 µM | Potency [6] | outcome [7] | activity change, negative = inhibition [8] 0.549% | Potency [10]
-2.49%: max response [8, 13]
-2.71%: max response [8, 14]

CS(=O)(=O)c1ccc([C@H](O)[C@H](CF)NC(=O)C(Cl)Cl)cc1
1.07%: max response [8, 13]
inactive: outcome [1] | activity change, negative = inhibition [2] 1.9% | outcome [3] | Potency [4] > 20.6 µM | Potency [5] > 20.6 µM | Potency [6] | outcome [7] | activity change, negative = inhibition [8] 1.06% | outcome [9] | Potency [11]
2.55%: max response [8, 14]

Cc1onc(-c2c(Cl)cccc2Cl)c1C(=O)N[C@H]1C(=O)N2[C@H]1SC(C)(C)[C@H]2C(=O)O
inactive: outcome [1] | activity change, negative = inhibition [2] -5.49% | outcome [3] | Potency [4] > 20.6 µM | Potency [5] > 20.6 µM | Potency [6] | outcome [7] | activity change, negative = inhibition [8] -2.5% | Potency [10]
-4.28%: max response [8, 14]
-2.7%: max response [8, 13]

— PubChem BioAssay (NCATS)
